The source of these data is PubChem BioAssay (NCI).

Compounds without any hit were thinned out: in the full panel of roughly 83,000, 20% have a hit.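 The test compound was applied at a single concentration to cells in 96-well plates for 48 hours, and percent growth was recorded.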 Unmarked numbers belong to inactive results. Activity calls are given as the source filed them. How the source made its calls: active means growth percent below 10; inactive means the rest.

The experiment relates to MDA-MB-468 breast. The experiment in a line: NCI-60 one-dose screen, 48 h (100 = growth as untreated, 0 = no growth, -100 = all killed). The note with it: 10 µM unless noted.
In the case of `COc1ccc(C2=C/C(=C\c3ccc(Cl)cc3)C(=O)N2/N=C/c2ccc(Cl)cc2)cc1`, the growth was 94.3%.
On to `CN1CCN(Cc2ccc(NC(=O)c3cncc(C#Cc4nc(N)nc5[nH]ncc45)c3)cc2C(F)(F)F)CC1`, for which the growth is 35.1%.
As for `O=C(C(=O)N1CCCCC1)c1ccc(OC2OC(CO)C(O)C(O)C2O)cc1` (stereo not drawn), the figure is 100%.
For `O=C1/C(=C/c2ccc(F)cc2)COc2ccc(O)cc21`, the growth is 86.4%.
In the case of `Cc1nnc(-c2ccc3c(c2)nc(/C=C/c2ccccc2)n3C2CCCCC2)o1`, the growth is 91.3%.
On to `COc1ccc(-c2nc(/C=N/Nc3cc(C)nc4ccc(Cl)cc34)c(C)o2)cc1`, for which the growth is -73.7% (active).
Take `CC(C)(C)NC(C1=CC(C)(C)c2ccccc2C1=O)c1ccccc1` (stereo not drawn): the growth was -100% (active).
In the case of `C=CC[N+]1(CC)CCN=C1CCCCCCCCCCCCCCCCC` (stereo not drawn), the growth is -82.6% (active).
Then `Clc1ccc(-c2ccc(CNCC3CCNCC3)o2)c(-c2ccccc2)c1`, with -79.1% (active).
`Cc1cccc(-c2nc(C(C)C)sc2-c2ccnc(NCCCNS(=O)(=O)c3ccc(Cl)cc3)c2)c1`: the growth is 55.2%.
Take `C#CCN(C)CCCOc1ccc(NC(=O)CCCCCCCCC(=O)NO)cc1Cl`: the growth is 27.6%.
With `CCN(CC)CCCC(Nc1c2ccc(Cl)cc2nc2ccc(OC)cc12)c1ccc(F)cc1` (stereo not drawn), the growth is 90.5%.
Then `Cc1cc2c(C(C)C)c(O)c(O)c(/C=N/O)c2c(O)c1-c1c(C)cc2c(C(C)C)c(O)c(O)c(/C=N/O)c2c1O`, with 20.9%; and `N#Cc1ccc(Oc2ccc3ccc(=O)oc3c2)cc1`, with 93.4%; and `COc1ccc(/C=C/C(=O)c2ccc(-n3cc(CN4CCN(c5cc6c(cc5F)c(=O)c(C(=O)O)cn6C5CC5)CC4)nn3)cc2)cc1OC`, with -7.19% (active).
For `CCN(CC)CCCNc1nccc2ccc(Cl)cc12`, the growth was 97.5%.
As to `N=c1c2cc(-c3ccccc3)oc2ncn1/N=C/c1ccccc1`, the growth is 53.7%.
Consider `CN1CCN(c2nc(NCCCCNc3ccnc4cc(Cl)ccc34)c3ccccc3n2)CC1`, for which the growth was 62.4%.
`Cc1c2ncccc2nc2[nH]c3ccc(OCCN(C)C)cc3c12`: the growth was -34.7% (active).
With `CCCCNCC(=O)Nc1ccc(C(=O)OCC)cc1`, the growth was 103%.
For the compound `Nc1c(C(=O)Nc2ccccc2F)sc2nc3c(cc12)C(=O)CCC3`, the growth was -15.2% (active).
As to `CCOC(=O)C(C(C)=O)c1nc2sc3cc(Cl)ccc3n2c(=N)c1C#N` (stereo not drawn), the growth is 4.75% (active).
With `Cc1ccc(S(=O)(=O)NC(CCC(=O)Nc2ccccc2)C(=O)Nc2ccccc2)cc1` (stereo not drawn), the growth was -20.6% (active).
With `C=CC(=O)Nc1cccc(Oc2nccc(Nc3nnc(C4CC4)s3)n2)c1`, the growth was 102%.
In the case of `COc1ccc(C(=O)N2N=C(c3ccc(F)cc3)CC2c2cn(-c3ccccc3)nc2-c2ccccc2)cc1` (stereo not drawn), the growth was 60.8%.
As to `COc1ccc(C2CC(=O)c3c(O)c(OC)c(OC)c(OC)c3O2)c(O)c1` (stereo not drawn), the growth is -3.61% (active).
Then `COc1ccc2c(c1)c(C(=O)c1nc(-c3cn(C)c4ccccc34)no1)cn2C`, with 108%; and `O=C1c2ccccc2C(=O)c2cc(Cn3cc[n+](Cc4ccc5ccccc5c4)c3)ccc21`, with -32.2% (active).
